Reference: PubChem BioAssay (NCI)
The panel holds about 83,000 compounds, 20% with a hit somewhere; the sample as a whole holds those more often.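 48-hour exposure, single concentration, 96-well plates; percent growth endpoint where 0 means no net growth. Active: below 10.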 Unmarked numbers belong to inactive results. Activity calls are given as the source filed them.

Test system: RPMI-8226 leukemia
Assay: NCI-60 one-dose screen, 48 h (100 = growth as untreated, 0 = no growth, -100 = all killed)
Conditions: 10 µM
Experimental: Growth inhibition of the RPMI-8226 human tumor cell line is measured as a screen for anti-cancer activity. Cells are grown in 96 well plates and exposed to the test compound for 48 hours. Compounds are tested at a single concentration, which is 10^-5 M for most compounds. The reported endpoint is percent growth (GI% or GIPRCNT), where numbers from 0 - 100% represent growth inhibition, and numbers from -100% - 0 represent cell death. For example, a value of 40 represents 60% growth inhibition. A value of 0 means no net growth occurred over the course of the experiment. A value of -40 indicates 40% of cells at the beginning of the experiment died by the end of the experiment. A value of -100 means all cells are dead at the end of the experiment.
NCI-60 Human Tumor Cell Lines Screen was performed using the standard one-dose NCI protocol, which is described in more detail at https://dtp.cancer.gov/discovery_development/nci-60/default.htm.
Compounds with GIPRCNT values below 10 were considered active. Activity score was based on GIPRCNT using the following formula: […]
Score is 0 for GIPRCNT values of 100 or above, 50 for GIPRCNT values of 0, and 100 for GIPRCNT values of -100.

Structure (SMILES)	growth
Clc1nc(-c2ccccn2)nc2sc3c(c12)CCCCCC3	95.5%
COc1ccccc1/C=C/C(=O)/C=C/c1ccccc1O	-53.7% (active)
O=c1c2cc(F)ccc2oc2c(NCCNCCO)nc3ccccc3c12	32.1%
O=c1[nH]c(-c2ccccn2)nc2sc3c(c12)CCCCCC3	39.4%
CC(C)(C)[Si](C)(C)OC1[C@@H](COC(N)=O)O[C@@H](n2cnc3c(N)ncnc32)[C@H]1O[Si](C)(C)C(C)(C)C (stereo not given in full)	21.6%
O=C(NCc1ccc(F)cc1)C1CN(c2ccc(Cl)cc2)N(c2ccc(Cl)cc2)C1=O (stereo not given)	72.8%
O=c1[nH]c(=S)[nH]c(=O)n1Cc1cccc2ccccc12	106%
CCOC(=O)c1[nH]c2cc(Cl)ccc2c1[C@@H](C(=O)NC(C)(C)C)N(CC)C(=O)CCCCC#Cc1cccc2c1CN(C1CCC(=O)NC1=O)C2=O (stereo not given in full)	7.28% (active)
COc1ccc(-c2c3c(N)c4c(nc3nc3c2c(C)nn3-c2ccccc2)CCCC4)cc1	-37.5% (active)
Oc1ccccc1/C=N/Nc1nc2ccccc2s1	35.8%
O=C(N/N=C(\CS(=O)(=O)c1ccccc1)c1cc2cc(Br)ccc2oc1=O)c1ccccc1	121%
COc1cc(C(F)(F)F)ccc1-c1cc(-c2ccc(F)cc2)n[nH]1	67.5%
CCCCNNC(=O)c1ccc(Br)cc1	17.8%
CC1(C)N=C(N)N=C(N)N1c1cccc(/C=C/C=C/c2cccc([N+](=O)[O-])c2)c1	8.42% (active)
Nc1cc(Br)c(-c2nnc(CCC(=O)c3nc4ccccc4[nH]3)o2)c(Br)c1	79.6%
CCCCC1COc2cccc3c(SCC(=O)N(C)c4cccc5ccccc45)cc[n+]1c23 (stereo not given)	89.5%
Cc1nc2cc(Nc3nc(Nc4ccc(F)cc4)nc(-c4cccs4)n3)ccc2n1Cc1ccccc1	-0.339% (active)
CCCCC/C=C\C/C=C/CCCCCCCCNC(=O)Nc1ccc([N+](=O)[O-])cc1	12.8%
O=C(Nc1ccccc1)Oc1cccc2cccnc12	76.2%
C[C@H]1C(=O)C23CCC1C[C@@]21O[C@@H]2C(C)(C)C=CC(=O)C23COC1=O	93.5%

Structure (SMILES)	growth
CCN(CC)c1ccc2c(c1)OS(=O)(=O)N=C2	104%
O=C(CCc1nnc2sc(-c3ccccc3)nn12)c1nc2ccccc2[nH]1	83%
C[C@@H](Oc1cc(-c2cnn(C3CC4(CCCNC4)C3)c2)cnc1N)c1c(Cl)ccc(F)c1Cl (stereo not given in full)	-0.0926% (active)
COc1ccc(/C=N/NC(=O)c2cnn3c2NC(c2ccccc2)C3)cc1OC1CCCC1 (stereo not given)	79%
COc1cc(NC(=O)COc2ccccc2)c(C(N)=O)cc1OC	9.18% (active)
COc1ccc(S(=O)(=O)ON=C2C=C(C)C(=O)C(C)=C2)cc1	35.1%
CCCCCCCC/C=C\CCCCCCCCOc1cccc(CC(=O)NCC[N+]2(C)CCOCC2)c1	96.4%
O=C(NCc1cccnc1)c1ccc([N+](=O)[O-])o1	52.8%
O=C(c1ccccc1)C(Br)C(Br)c1cccc([N+](=O)[O-])c1 (stereo not given)	-19.4% (active)
COc1cccc(Nc2nc(NCCO)c3ccccc3n2)c1	13.7%
COc1cc(/C=N/NC(=O)c2cnn3c2NC(c2ccccc2)C3)cc(OC)c1OC (stereo not given)	96.7%
O=C1C(Cl)=C(NCCCN2CCOCC2)C(=O)c2ccccc21	78.3%
N#CC1=C(N)Oc2cc(N)ccc2C1c1ccc(F)cc1 (stereo not given)	81.6%
C=C(C)CCCC(C)CC#N (stereo not given)	102%
CC(C)NCC(O)COc1ccc(CCOCC2CC2)cc1 (stereo not given)	99.1%
O=C1C(OCCOc2ccccc2)=C(OCCOc2ccccc2)C(=O)c2ccccc21	78.8%
COCCOC1=C(Cl)C(=O)c2ccccc2C1=O	6.59% (active)
Cc1cccc2c(=O)c3c(sc12)c(NCCNCCO)nc1ccccc13	-34.2% (active)
O=C(COc1ccc(/C=C2\CSc3ccccc3C2=O)cc1)c1ccc(Cl)cc1	95.8%
Cc1cc(Cl)c2c(Cl)ccc(Cl)c2n1	107%
